Records with an inconclusive call do not appear. Active and inactive are the calls of the source. Unless noted, the call rests on the fitted dose curve; in most records, active means well fitted curve in either direction with a large enough effect (not every such curve was filed as active); inconclusive means small, poorly fitted or top-dose-only effect, or another doubt; inactive means flat fitted curve, though single readings scatter.
How the values were obtained:
[1] = AP1 Signaling Pathway (AID 357); conditions: ME-180 AP-1-bla reporter, EGF-induced, beta-lactamase ratio, 5 h; at 17.2 µM (top of the series) unless noted;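 further: ME-180 reporter cells stimulated with EGF at its EC50 level; on the % scale 0 is the no-effect control and ±100 the full control effect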
In short: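 Read-out was the 460nm/530nm emission ratio (excitation 405nm) after CCF4 loading for 2.5 hours at room temperature. Cells carried an AP-1-driven beta-lactamase reporter, were stimulated with EC50 EGF plus compound for 5 hours, and AC50 values came from titrations.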

[2] = NFAT Signaling Pathway (AID 444); conditions: Jurkat NFAT-bla M1, carbachol, beta-lactamase ratio, 5 h; at 17.2 µM (top of the series) unless noted;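 further: carbachol stimulus at about its EC50 of 1 µM final; on the % scale 0 is the no-effect control and ±100 the full control effect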
In short: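 Jurkat cells with NFAT-driven β-lactamase reporter and co-expressed M1 receptor, stimulated with carbachol (final 1 uM, ~EC50), compound titration, 5 h at 37 °C. CCF4 loaded 1 h at RT; 460/530 nm ratio gave %activity and AC50.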

[3] = Stat Signaling Pathway (AID 446); conditions: ME-180 SIE beta-lactamase reporter, IL-6 stimulated, 5 h; at 17.2 µM (top of the series) unless noted;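 further: ME-180 cervical cancer cells given 40 pM IL-6 alongside compound; SIE-controlled beta-lactamase reporter measured as 460/530 nm FRET emission ratio; on the % scale 0 is the no-effect control and ±100 the full control effect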
In short: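 Overnight-plated ME-180 cells bearing a STAT Inducible Element beta-lactamase reporter; 5 h co-exposure to compound and 40 pM IL-6; values normalized to 300 pM IL-6 and 125 nM JAK inhibitor controls.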

[4] = target: Glucocorticoid receptor (Homo sapiens) (UniProt P04150); assay: GR-GFP Redistribution (AID 450;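 active means compounds whose dose series gives a full or clear partial fitted curve of increased nuclear translocation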; further: potency means the concentration at half of the fitted maximal effect)
Glucocorticoid receptor (Homo sapiens), sequence (P04150 whole entry, looked up, the tested form may be a part): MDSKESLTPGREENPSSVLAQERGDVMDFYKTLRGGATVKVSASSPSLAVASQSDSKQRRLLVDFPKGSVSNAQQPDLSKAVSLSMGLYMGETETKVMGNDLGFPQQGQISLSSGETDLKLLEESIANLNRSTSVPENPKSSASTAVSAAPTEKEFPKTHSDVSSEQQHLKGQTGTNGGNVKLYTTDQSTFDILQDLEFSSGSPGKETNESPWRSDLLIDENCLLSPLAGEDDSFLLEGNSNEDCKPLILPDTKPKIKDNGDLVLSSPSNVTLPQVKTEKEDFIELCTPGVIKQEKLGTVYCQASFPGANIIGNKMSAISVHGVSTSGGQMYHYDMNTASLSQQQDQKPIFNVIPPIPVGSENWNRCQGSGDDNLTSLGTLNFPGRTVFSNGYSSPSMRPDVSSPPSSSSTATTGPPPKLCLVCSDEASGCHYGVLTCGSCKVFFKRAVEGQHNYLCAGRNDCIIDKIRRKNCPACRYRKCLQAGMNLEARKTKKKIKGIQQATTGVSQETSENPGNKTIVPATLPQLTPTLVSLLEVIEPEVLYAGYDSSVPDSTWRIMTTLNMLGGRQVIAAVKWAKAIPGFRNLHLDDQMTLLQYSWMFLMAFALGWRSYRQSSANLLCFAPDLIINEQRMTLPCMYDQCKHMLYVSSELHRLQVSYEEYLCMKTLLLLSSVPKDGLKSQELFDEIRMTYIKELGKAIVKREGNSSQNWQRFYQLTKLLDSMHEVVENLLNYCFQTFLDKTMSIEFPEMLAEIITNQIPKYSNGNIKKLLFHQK

[5] = target: Glucocorticoid receptor (Homo sapiens) (UniProt P04150); assay: GR-EFC Redistribution (AID 451; calls by dose curve; further: potency means the concentration at half of the fitted maximal effect); conditions: CHO-K1 GR-EFC translocation, beta-gal luminescence, 2 h
In short: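 CHO-K1 cells expressing nuclear EA and GR-ED fragments of b-gal; compounds titrated up to 46 uM final, 2 h at 37 C. GR nuclear translocation read as complemented b-gal luminescence after 1 h RT detection.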

[6] = target: Mitogen-activated protein kinase 10 (Mus musculus) (UniProt Q61831); assay: JNK3 AlphaScreen Assay (AID 530);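 further: kinase came from lysate of stimulated human HepG2 cells; signal reports phosphorylation of biotinylated GST-cJun 1-79 at Ser73 with 10 µM ATP; on the % scale 0 is the no-effect control and ±100 the full control effect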
In short: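 Activity was read by AlphaScreen after JNK3-containing HepG2 lysate (cytokine pre-activated) phosphorylated biotinylated GST-cJun with 10 uM ATP at room temperature. Phospho-Ser73 cJun antibody with Protein-A acceptor beads provided detection.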

[7] = target: Guanine nucleotide-binding protein G(i) subunit alpha-1 (Homo sapiens) (UniProt P63096); assay: qHTS Assay for Inhibitors of RGS12 GoLoco Motif Activity (Green Fluorophore) (AID 879; active means well fitted curve in the direction sought with a large enough effect; an effect the other way counts as inactive or inconclusive;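 further: 0% = labeled peptide with Gαi1 and full inhibition = labeled peptide alone without protein; negative values mean loss of peptide binding seen as reduced polarization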)
Guanine nucleotide-binding protein G(i) subunit alpha-1 (Homo sapiens), sequence (P63096 whole entry, looked up): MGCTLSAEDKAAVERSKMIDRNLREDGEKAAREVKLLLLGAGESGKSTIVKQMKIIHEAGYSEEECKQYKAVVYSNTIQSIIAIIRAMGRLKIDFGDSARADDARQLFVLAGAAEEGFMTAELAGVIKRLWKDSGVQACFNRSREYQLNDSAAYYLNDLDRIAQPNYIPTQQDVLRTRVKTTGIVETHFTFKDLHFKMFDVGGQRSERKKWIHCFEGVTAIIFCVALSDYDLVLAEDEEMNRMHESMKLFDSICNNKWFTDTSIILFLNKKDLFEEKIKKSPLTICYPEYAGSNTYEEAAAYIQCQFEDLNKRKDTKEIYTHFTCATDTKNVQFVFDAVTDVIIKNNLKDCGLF
In short: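 A drop in FITC polarization marked displacement of the FITC-tagged RGS12 GoLoco peptide (10 nM) from Gαi1 (50 nM). Compounds were incubated 10 min at room temperature in Tris pH 7.5 buffer containing 150 mM NaCl, 0.1 mM GDP and 0.05% NP40; unlabeled peptide titration served as control.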

[8] = qHTS Assay for Identification of Small Molecule Agonists for Thrombopoietin (TPO) Signaling Pathway (AID 917; active means well fitted curve in the direction sought with a large enough effect; an effect the other way counts as inactive or inconclusive; further: on the % scale 0 is the no-effect control and ±100 the full control effect)
In short: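 Cell-based luciferase reporter screen. Mouse Ba/F3 line stably expressing human TPO receptor; IL-3 removed overnight before plating. Co-treatment with compound and EC50 TPO (26 pM), 24 hrs at 37 C, then luminescence.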

[9] = target: Pyruvate kinase (Leishmania mexicana) (UniProt Q27686); assay: qHTS Validation Assay for Inhibitors of Leishmania Mexicana Pyruvate Kinase (AID 945; active means well fitted curve in the direction sought with a large enough effect; an effect the other way counts as inactive or inconclusive;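 further: 0% = DMSO only neutral control wells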)
Pyruvate kinase (Leishmania mexicana), sequence (Q27686 2-499 E452W): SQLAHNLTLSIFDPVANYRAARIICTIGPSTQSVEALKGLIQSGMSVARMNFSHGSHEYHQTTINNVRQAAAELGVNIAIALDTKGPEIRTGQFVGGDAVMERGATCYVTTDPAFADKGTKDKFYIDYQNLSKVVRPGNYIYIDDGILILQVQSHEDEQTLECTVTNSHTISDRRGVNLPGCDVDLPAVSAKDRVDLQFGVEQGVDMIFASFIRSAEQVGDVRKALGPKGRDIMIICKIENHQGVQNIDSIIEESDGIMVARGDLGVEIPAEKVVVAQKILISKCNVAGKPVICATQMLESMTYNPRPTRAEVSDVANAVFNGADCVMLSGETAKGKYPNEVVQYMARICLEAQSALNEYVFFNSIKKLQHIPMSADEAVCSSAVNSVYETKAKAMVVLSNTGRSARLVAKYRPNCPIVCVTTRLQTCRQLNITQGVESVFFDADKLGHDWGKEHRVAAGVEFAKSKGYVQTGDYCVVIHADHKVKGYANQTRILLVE
In short: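 Pyruvate kinase activity of E451W LmPYK (0.2 nM) was followed as ATP output after 1 h at room temperature with 0.5 mM PEP and 0.1 mM ADP, detected by PKLight luminescence.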

[10] = target: Pyruvate kinase PKM (Homo sapiens) (UniProt P14618); assay: qHTS Assay for Activators of Human Muscle Pyruvate Kinase (AID 954; active means well fitted curve in the direction sought with a large enough effect, not every such curve was filed as active;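 further: 0% = uninhibited enzyme and -100% = no enzyme or full thiadiazolimine inhibition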)
Pyruvate kinase PKM (Homo sapiens), sequence (P14618 whole entry, looked up): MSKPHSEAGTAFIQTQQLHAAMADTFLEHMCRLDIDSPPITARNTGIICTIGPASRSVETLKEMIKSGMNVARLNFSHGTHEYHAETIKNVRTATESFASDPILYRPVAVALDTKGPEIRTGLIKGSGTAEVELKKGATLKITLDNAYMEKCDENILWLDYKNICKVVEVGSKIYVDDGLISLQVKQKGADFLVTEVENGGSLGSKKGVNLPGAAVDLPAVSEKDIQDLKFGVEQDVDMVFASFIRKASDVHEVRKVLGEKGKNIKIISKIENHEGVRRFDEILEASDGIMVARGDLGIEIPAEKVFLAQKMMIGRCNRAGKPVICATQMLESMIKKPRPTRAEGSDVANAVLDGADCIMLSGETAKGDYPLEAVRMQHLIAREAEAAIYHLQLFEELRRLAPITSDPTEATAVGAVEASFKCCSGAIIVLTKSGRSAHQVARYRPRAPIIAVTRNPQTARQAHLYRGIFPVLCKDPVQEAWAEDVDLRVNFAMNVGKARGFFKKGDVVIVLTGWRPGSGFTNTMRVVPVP
In short: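 Screening used highly purified human pyruvate kinase M2 under submaximal activity, with PEP at its Km and ADP below Km. After an hour at room temperature, ATP was read by luciferase luminescence.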

[11] = target: Alpha-galactosidase A (Homo sapiens) (UniProt P06280); assay: Counterscreen for Glucocerebrosidase Inhibitors: qHTS Assay for Human alpha-Galactosidase at pH 4.5 (AID 992; active means well fitted curve in the direction sought with a large enough effect; an effect the other way counts as inactive or inconclusive; further: 0% is about no effect)
Alpha-galactosidase A (Homo sapiens), sequence (P06280 whole entry, looked up): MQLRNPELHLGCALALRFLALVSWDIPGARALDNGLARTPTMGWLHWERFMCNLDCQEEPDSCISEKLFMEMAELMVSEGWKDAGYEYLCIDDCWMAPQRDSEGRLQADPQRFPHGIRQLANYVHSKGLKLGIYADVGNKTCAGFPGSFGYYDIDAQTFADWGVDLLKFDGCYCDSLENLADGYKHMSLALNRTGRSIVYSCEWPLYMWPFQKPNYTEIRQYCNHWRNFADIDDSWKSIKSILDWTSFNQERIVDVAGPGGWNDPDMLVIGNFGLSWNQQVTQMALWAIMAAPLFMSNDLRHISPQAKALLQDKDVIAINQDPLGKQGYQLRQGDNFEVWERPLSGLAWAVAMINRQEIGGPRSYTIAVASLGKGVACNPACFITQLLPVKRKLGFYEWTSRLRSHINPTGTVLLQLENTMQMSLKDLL
In short: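 Each compound is preincubated briefly with 2 nM enzyme before substrate addition (80 uM); plates then sit 20 min at ambient temperature, are quenched with 1M NaOH/1M glycine, and read fluorometrically.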

[12] = target: alpha-glucosidase (Oryza sativa, rice) (UniProt Q653V4); assay: Counterscreen for Glucocerebrosidase Inhibitors: qHTS Assay for Rice alpha-Glucosidase at pH 5.0 (AID 997; active means well fitted curve in the direction sought with a large enough effect; an effect the other way counts as inactive or inconclusive;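 further: 0% = full activity with enzyme and -100% = basal without enzyme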)
In short: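 Endpoint fluorogenic assay at pH 5.0: compounds (0.7 nM to 77 uM) titrated against 4 nM rice enzyme and 400 uM 4-MU-alpha-glucoside for 20 min at room temperature; NaOH/glycine stop, read ex 365/em 440 nm, Hill-fitted AC50.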

[13] = target: 3',5'-cyclic-AMP phosphodiesterase 4B (Homo sapiens) (UniProt Q07343); assay: qHTS Assay for Inhibitors of PDE-IV (AID 607; active means well fitted activation curve with a large enough effect in the main read-out, with a control signal flat, not every such curve was filed as active; further: % of control where 0% means no effect)
3',5'-cyclic-AMP phosphodiesterase 4B (Homo sapiens), sequence (Q07343 whole entry, looked up): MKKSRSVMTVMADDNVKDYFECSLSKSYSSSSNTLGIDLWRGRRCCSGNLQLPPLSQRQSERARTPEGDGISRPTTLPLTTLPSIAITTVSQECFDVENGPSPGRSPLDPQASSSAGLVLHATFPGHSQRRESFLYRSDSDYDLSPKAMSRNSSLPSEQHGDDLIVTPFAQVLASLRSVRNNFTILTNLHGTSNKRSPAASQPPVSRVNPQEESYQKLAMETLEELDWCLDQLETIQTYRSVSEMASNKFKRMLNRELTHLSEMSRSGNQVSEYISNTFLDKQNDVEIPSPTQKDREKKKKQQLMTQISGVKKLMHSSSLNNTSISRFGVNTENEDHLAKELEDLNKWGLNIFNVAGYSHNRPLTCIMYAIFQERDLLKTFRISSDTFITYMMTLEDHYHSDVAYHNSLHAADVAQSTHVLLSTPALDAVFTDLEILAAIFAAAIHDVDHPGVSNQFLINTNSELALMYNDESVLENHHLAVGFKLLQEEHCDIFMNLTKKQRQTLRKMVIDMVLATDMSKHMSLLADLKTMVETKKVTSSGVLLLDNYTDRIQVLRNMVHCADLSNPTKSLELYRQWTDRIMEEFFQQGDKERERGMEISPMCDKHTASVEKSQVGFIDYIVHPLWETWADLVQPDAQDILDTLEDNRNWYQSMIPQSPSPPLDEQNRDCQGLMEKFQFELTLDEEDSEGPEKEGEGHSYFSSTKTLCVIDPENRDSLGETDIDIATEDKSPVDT
In short: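 Live HEK293 cells with a modified cyclic nucleotide-gated (CNG) channel report intracellular cAMP via membrane-potential dye fluorescence (ex 535/em 590 nm). Endogenous PDE-IV was targeted. Compounds were tested at up to 22.9 uM final; RO 20-1724 100 uM served as control.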

[14] = target: Cytochrome P450 3A4 (Homo sapiens) (UniProt P08684); assay: qHTS Assay for Activators of Cytochrome P450 3A4 (AID 885; active means well fitted curve in the direction sought with a large enough effect; an effect the other way counts as inactive or inconclusive; further: nearly all actives have a fitted effect of over 65% in size)
Cytochrome P450 3A4 (Homo sapiens), sequence (P08684 whole entry, looked up): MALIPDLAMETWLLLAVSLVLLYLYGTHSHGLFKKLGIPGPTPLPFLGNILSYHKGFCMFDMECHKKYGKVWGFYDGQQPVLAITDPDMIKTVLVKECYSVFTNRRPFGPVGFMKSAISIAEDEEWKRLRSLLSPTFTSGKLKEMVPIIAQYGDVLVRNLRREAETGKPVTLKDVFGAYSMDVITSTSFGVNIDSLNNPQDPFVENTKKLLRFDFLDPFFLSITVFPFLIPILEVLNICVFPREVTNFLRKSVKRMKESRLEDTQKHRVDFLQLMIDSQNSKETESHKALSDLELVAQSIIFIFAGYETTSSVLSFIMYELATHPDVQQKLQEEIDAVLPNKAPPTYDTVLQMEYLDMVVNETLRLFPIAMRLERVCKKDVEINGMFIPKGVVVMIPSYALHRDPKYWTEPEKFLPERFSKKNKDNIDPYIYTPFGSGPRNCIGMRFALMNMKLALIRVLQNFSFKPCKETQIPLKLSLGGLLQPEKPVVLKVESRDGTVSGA
In short: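 Using 20nM recombinant human CYP3A4 in potassium phosphate (200mM), substrate Luciferin-PPXE at 25uM, luminescent luciferin detection followed a 60-min RT NADPH reaction; data scaled to 57 uM ketoconazole.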

[15] = qHTS Assay for Identification of Small Molecule Antagonists for NFkB Signaling Pathway (AID 895; active means well fitted inhibition curve with a large enough effect in the signal ratio, with a control signal flat, not every such curve was filed as active; the % refers to the signal ratio; further: potency means the concentration at half of the fitted maximal effect)
In short: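 ME-180 NFkB-bla cells (beta-lactamase under NFkB response element), plated overnight, treated with compound then 10 pM TNF alpha (about EC50) for 5 hrs at 37 C. LiveBLAzer FRET read at 460/530 nm emission, 405 nm excitation.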

[16] = target: Muscarinic acetylcholine receptor M1 (Rattus norvegicus) (UniProt P08482); assay: qHTS Assay for Antagonists of Acetylcholine Muscarinic M1 Receptor: Kinetic Measurement of Intracellular Calcium Response (AID 943; active means well fitted curve in the direction sought with a large enough effect; an effect the other way counts as inactive or inconclusive;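 further: Fluo-4 calcium signal as peak divided by basal fluorescence over 4 min; nearly all actives have a fitted effect of over 75% in size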)
Muscarinic acetylcholine receptor M1 (Rattus norvegicus), sequence (P08482 whole entry, looked up): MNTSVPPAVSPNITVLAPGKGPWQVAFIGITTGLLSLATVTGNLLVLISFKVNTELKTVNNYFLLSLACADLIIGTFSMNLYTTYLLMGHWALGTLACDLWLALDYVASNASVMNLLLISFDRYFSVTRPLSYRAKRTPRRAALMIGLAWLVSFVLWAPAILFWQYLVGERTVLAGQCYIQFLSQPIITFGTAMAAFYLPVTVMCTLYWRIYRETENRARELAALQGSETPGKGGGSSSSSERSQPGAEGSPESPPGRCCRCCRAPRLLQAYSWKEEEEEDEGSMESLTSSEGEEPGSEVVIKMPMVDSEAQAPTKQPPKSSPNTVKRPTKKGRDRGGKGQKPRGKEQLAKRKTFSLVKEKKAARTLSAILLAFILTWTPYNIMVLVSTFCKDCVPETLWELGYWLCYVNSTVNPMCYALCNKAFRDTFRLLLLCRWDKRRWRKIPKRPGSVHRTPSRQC
In short: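 Antagonism is measured as inhibition of the carbachol-evoked calcium rise in CHO cells transfected with rat M1. Cells are dye-loaded, exposed to compound for 10 min, then stimulated with 100 nM carbachol (EC80).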

[17] = target: Muscarinic acetylcholine receptor M1 (Rattus norvegicus) (UniProt P08482); assay: qHTS Assay for Antagonists of Acetylcholine Muscarinic M1 Receptor: Measurement of IP-One Response (AID 944; active means well fitted curve in the direction sought with a large enough effect; an effect the other way counts as inactive or inconclusive; further: nearly all actives have a fitted effect of over 75% in size)
In short: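 Antagonist mode with rat M1 receptor transfected into CHO cells. Compound is added first for 10 min, carbachol at its EC80 follows for 30 min, and lysis reagents then allow TR-FRET detection of accumulated IP1.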

CN(C)c1nc(OCCOC(=O)Nc2ccc(Cl)cc2Cl)nc(N(C)C)n1
inactive: activity change, negative = inhibition [1] -3.73% | activity change, negative = inhibition [2] -3.72% | activity, negative = inhibition [3] -7.35% | Potency [4] > 20.6 µM

CCn1c(SCC(=O)Nc2ccccc2C(=O)OC)nnc1-c1ccc(N)cc1
inactive: activity change, negative = inhibition [1] -23.2% | activity change, negative = inhibition [2] -3.89% | activity, negative = inhibition [3] 0.432% | Potency [4] > 20.6 µM

COc1ccc2[nH]c(C)c(C(=O)CN3CCN(C(=O)c4ccco4)CC3)c2c1
inactive: activity change, negative = inhibition [1] -11.2% | activity change, negative = inhibition [2] -1.42% | activity, negative = inhibition [3] -3.32% | Potency [4] > 20.6 µM

CCc1ccc2c(c1)C(C)=CC(C)(C)N2
inactive: activity change, negative = inhibition [1] 1.34% | activity change, negative = inhibition [2] 7.21% | activity, negative = inhibition [3] -8.11% | Potency [4] > 20.6 µM

CCCCCCC(=O)N1CCN(c2cc3c(cc2F)c(=O)c(C(=O)O)cn3CC)CC1
inactive: activity change, negative = inhibition [1] -1.28% | activity change, negative = inhibition [2] 7.84% | activity, negative = inhibition [3] 0.48% | Potency [4] > 20.6 µM

COC(=O)/C=c1/s/c(=C(/C#N)C(=O)N2CCCCC2)n(-c2ccccc2)c1=O
inactive: activity change, negative = inhibition [1] 26% | activity change, negative = inhibition [2] -25.6% | activity, negative = inhibition [3] -5.91% | Potency [4] > 20.6 µM

CC1(C)Cc2c(c(-c3ccccc3Cl)[nH]c(=O)c2C#N)CO1
inactive: activity change, negative = inhibition [1] 13% | activity change, negative = inhibition [2] -5.06% | activity, negative = inhibition [3] 2.62% | Potency [4] > 20.6 µM

Cn1c(=O)c2c(nc(NCc3ccco3)n2Cc2ccccc2Cl)n(C)c1=O
inactive: activity change, negative = inhibition [1] 16.7% | activity change, negative = inhibition [2] 2.77% | activity, negative = inhibition [3] -14.8% | Potency [4] > 20.6 µM

CCn1c(SCC(=O)NC2CCCCC2C)nnc1-c1ccc(OC)cc1 (configuration not stated)
inactive: activity change, negative = inhibition [1] -8.83% | activity change, negative = inhibition [2] 19.9% | activity, negative = inhibition [3] -7.61% | Potency [4] > 20.6 µM

CCOC(=O)c1ccc(NC(=O)CCC(CC)C(=O)O)cc1 (configuration not stated)
inactive: activity change, negative = inhibition [1] -2.51% | activity change, negative = inhibition [2] -11.6% | activity, negative = inhibition [3] 3.77% | Potency [4] > 20.6 µM

Cc1cc(C)nc(CC(N)=O)n1
inactive: activity change, negative = inhibition [1] 0.0367% | activity change, negative = inhibition [2] 4.47% | activity, negative = inhibition [3] -0.0254% | Potency [4] > 20.6 µM

CN(C)/C=C1\N=C(c2ccc(Cl)cc2Cl)OC1=O
inactive: activity change, negative = inhibition [1] -19.5% | activity change, negative = inhibition [2] -5.67% | activity, negative = inhibition [3] 3.89% | Potency [4] > 20.6 µM

CC(C)(C(=O)O)c1ccc([C@@H](O)CCCN2CCC(C(O)(c3ccccc3)c3ccccc3)CC2)cc1
inactive: activity change, negative = inhibition [1] 8.57% [at 38 µM] | activity change, negative = inhibition [2] 8.69% [at 38 µM] | activity, negative = inhibition [3] 11.8% [at 38 µM] | Potency [4] > 46 µM | Potency [5] > 46 µM | Potency [6] | outcome [7] | Potency [8] | Potency [9] | outcome [10] | outcome [11] | outcome [12]

O=C(CSc1ncnc2nc[nH]c12)c1ccccc1
inactive: activity change, negative = inhibition [1] -9.01% [at 7.69 µM] | activity change, negative = inhibition [2] 11.7% [at 7.69 µM] | activity, negative = inhibition [3] 1.65% [at 7.69 µM] | Potency [4] > 46 µM | Potency [5] > 9.22 µM | activity change, negative = inhibition [6] -0.309% [at 11.4 µM] | Potency [13]

CCc1ccccc1NC(=O)CSC1=C(C#N)C(c2ccc(O)c(OC)c2)C2=C(CCCC2=O)N1 (configuration not stated)
inactive: activity change, negative = inhibition [1] -4.47% | activity change, negative = inhibition [2] 2.67% | activity, negative = inhibition [3] -5.76% | Potency [4] > 20.6 µM

O=C1c2c(O)cc(O)cc2O[C@@H](c2ccc(O)c(O)c2)[C@H]1O
inactive: activity change, negative = inhibition [1] -14.3% [at 38 µM] | activity change, negative = inhibition [2] 13.3% [at 38 µM] | activity, negative = inhibition [3] -8.15% [at 38 µM] | Potency [4] > 46 µM | Potency [5] > 46 µM | Potency [6] | Potency [13] | Potency [14] | Potency [8] | Potency [9] | outcome [10] | outcome [11] | outcome [12]
active: Potency [15] 1.58 µM

CCCCC[C@H](O)CCCC(=O)O
active: Potency [15] 5.01 µM
inactive: activity change, negative = inhibition [1] -0.599% [at 38 µM] | activity change, negative = inhibition [2] -3.23% [at 38 µM] | activity, negative = inhibition [3] -28.6% [at 38 µM] | Potency [4] > 46 µM | Potency [5] > 46 µM | Potency [6] | Potency [13] | outcome [7] | Potency [8] | Potency [16] | Potency [17] | Potency [9] | outcome [10] | outcome [11] | outcome [12]

Nc1ncn([C@@H]2O[C@@H](CO)[C@@H](O)[C@H]2O)c(=O)n1
inactive: activity change, negative = inhibition [1] -29.6% [at 38 µM] | activity change, negative = inhibition [2] -6.36% [at 38 µM] | activity, negative = inhibition [3] 2.98% [at 38 µM] | Potency [4] > 46 µM | Potency [5] > 46 µM | Potency [6] | Potency [13]

COCCOC(=O)C1=C(C)NC(SCC(=O)NC(C)(C)C)=C(C#N)C1c1ccco1 (configuration not stated)
inactive: activity change, negative = inhibition [1] -20.5% | activity change, negative = inhibition [2] 12.6% | activity, negative = inhibition [3] -8.48% | Potency [4] > 20.6 µM
